Assay results: PubChem BioAssay (NCI)
About 83,000 compounds went through this panel and 20% of them were active in at least one assay; those are over-represented in the sample as a whole.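 Single-concentration screen, 48 h exposure, 96-well plates. Endpoint: percent growth. Below 10 = active.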 Values without a mark were called inactive. Active and inactive are the calls of the source.

What follows are compounds tested on HL-60(TB) leukemia (assay: NCI-60 one-dose screen, 48 h (100 = growth as untreated, 0 = no growth, -100 = all killed)). Conditions: 10 µM unless noted.
`O=C(O)c1ccc(-n2cc(/C=N/Nc3ccc(F)cc3)c(-c3cccc(C(F)(F)F)c3)n2)cc1` showed a growth of 34.3%.
With `CCOC(=O)c1ccc(NC(=O)CCCN(CC)CC)cc1` the growth was 100%.
With `Nc1ccn(C2OC(F)(CO)C(O)C2F)c(=O)n1` (stereo not drawn) the growth was 12.2%.
`O=C1Nc2c(ccc(Cl)c2Cl)/C1=C/c1cc(Br)c(O)c(Br)c1` showed a growth of 33%.
In the case of `c1ccc(-c2n(Cc3ccc4ccccc4c3)c3ccccc3[n+]2Cc2ccc3ccccc3c2)cc1`, the growth is reported as -49.3% (active).
`CC[C@]1(O)CC2CN(CCc3c([nH]c4ccccc34)[C@@](C(=O)OC)(c3cc4c(cc3OC)N(C)[C@H]3[C@@](O)(C(=O)OC)[C@H](OC(C)=O)[C@]5(CC)C=CCN6CC[C@]43[C@@H]65)C2)C1` (stereo partly drawn) was tested, and the growth was 2.87% (active).
In the case of `Cc1cccc2c(=O)c3c(sc12)c(NCc1ccccc1)nc1ccccc13`, the growth is reported as 95.5%.
With `COc1cc(Cl)cc(-c2nn(-c3cccc(NC(=O)Nc4cccc(C(F)(F)F)c4)c3)cc2-c2ccncc2)c1` the growth was -7.89% (active).
With `CCOc1ccc(-n2nc(C(=O)Nc3cc(OC)c(OC)c(OC)c3)nc2-c2cc(OC)c(OC)c(OC)c2)cc1` the growth was 98.2%.
`O=C(COc1cccc(/C=C2\Cc3ccc(Cl)cc3C2=O)c1)Nc1nccs1` showed a growth of 62.2%.
`O=C1C=CC(=O)c2c1nc1n2CCCC1` gave a growth of 94.7%.
`C[Si](C)(C)Cc1ccccc1` gave a growth of 125%.
In the case of `COc1ccc2[nH]c(C(=O)OCc3ccc4c(Cl)cc(Cl)c(O)c4n3)cc2c1`, the growth is reported as -30.4% (active).
